Screens deposited in PubChem by Broad Institute.
aSyn UTR act: Activators via SNCA 5'UTR binding, MLPCN; 300,000 compounds, 7.1% hits; activity score, % (tested at 7.5 µM), hits read low; alpha-synuclein 5'UTR reporter, activators screen; in the data active = activity score below about -60%
Starred values were filed as active, the others as inactive. The list is a sample of the results.

SMILES	aSyn UTR act
Cn1c(SCc2ccc(C#N)cc2Cl)nc2ccccc21	-175.7*
CC1CC(C)CN(C(=O)c2cc3cc(Br)cc(Br)c3o2)C1 (configuration not stated)	-120.9*
CCOc1ccc(N/C=C/C(=O)c2ccc(OC)c(OC)c2)cc1	-175.4*
Fc1ccc(NCc2cn3ccccc3n2)cc1	-174.4*
COc1ccc(-c2cn(CC3CCCCC3)nn2)cc1	-120.5*
CCc1ccc2oc(C(=O)Nc3nonc3C)c(C)c2c1	-137.8*
CC(=O)c1ccccc1OCCOCCOCCOc1ccccc1C(C)=O	67.3
Cc1ccc(-c2nc3ccccn3c2C=O)cc1	-107.9*
COc1cccc(C(=O)NCCS(=O)(=O)NCCc2ccccc2)c1	-74.6*
Cc1ccc(COc2ccc(C)nc2[N+](=O)[O-])cc1	-118.1*
Brc1ccc(N/N=C(/N=Nc2nn[nH]n2)c2ccccc2)cc1	97.5
Clc1ccccc1Nc1nc(-c2cccnc2)cs1	-185.3*
O=C(NNC(=O)c1ccccc1F)c1cccc(-n2cccc2)c1	-73.9*
CC(=O)Nc1cccc(-c2nc3ccccc3s2)c1	-132.9*
Cc1cnc(NC(=O)/C=C/c2ccc(Br)o2)s1	-105.6*
O=C(CSc1ccc(F)cc1)Nc1ccc(C2SCCS2)cc1	-155.0*
COC(=O)c1c(N)sc(C(=O)NCCc2ccccc2)c1C	104.9
CC(C)(C)C(=O)NC(=S)Nc1ccc(F)cc1	-84.2*
Cc1occc1C(=O)N/N=C/c1c[nH]c2ccccc12	-135.3*
COc1ccc(CCn2c(=N)c(C(=O)N3CCN(C)CC3)cc3c(=O)n4ccccc4nc32)cc1	-65.3*
CC(C)c1ccc2nc(N)sc2c1	-106.7*
Cc1ccc(NC(=O)c2noc3c2CCCCC3)cc1	-117.2*
Cc1cc(C(=O)Nc2nc3ccc(S(C)(=O)=O)cc3s2)c(C)o1	-107.7*
Cc1c(C(=O)Oc2ccc(-c3cnc4ccccc4n3)cc2)cccc1[N+](=O)[O-]	-108.0*
CCCSc1nsc(NC(=O)CC)n1	-134.7*
SMILES	aSyn UTR act
CCSc1nnc(NC(=O)c2ccccc2)s1	-94.5*
Cc1cc(N2CCN(C)CC2)nc2ccc(NC(=S)NCc3cccs3)cc12	-77.9*
O=C(Nc1ccc2c(c1)nc1n2CCOC1)c1ccco1	-66.2*
CSc1nnc(NC(=O)CCc2ccccc2)s1	-64.7*
CC(Sc1nncn1C)C(=O)Nc1nnc(-c2ccccc2)s1 (configuration not stated)	-83.0*
Cn1c(-c2cc3ccccc3oc2=O)nc2ccccc21	-97.3*
O=C(N=C1c2ccccc2CN1c1ccc(F)c(F)c1)c1cccnc1	-83.7*
CCN1C(=O)/C(=C2/C=Cc3ccccc3N2C)OC1=S	-200.4*
COC(=O)c1sccc1NC(=O)COc1ccc(C)cc1	-143.6*
Nc1nc2ccccc2n1/N=C/c1ccc2c(c1)OCO2	-192.1*
COc1ccc(C(=O)NC(=S)NNC(=O)c2cnccn2)cc1OC	90.5
O=C(CSc1nc2ccccc2o1)NCc1ccc2c(c1)OCO2	-79.1*
C/C(=N\NC(=O)CSc1nc(C)[nH]c1[N+](=O)[O-])c1ccc(F)cc1	-109.0*
Nc1ccc2c(c1)C(=O)c1ccccc1C2=O	-145.4*
O=C(COc1ccc(/C=N/NC(=O)c2ccncc2)cc1)Nc1ccccc1	-72.2*
OC1CCC(NC(=S)Nc2ccc(SC(F)F)cc2)CC1 (configuration not stated)	-125.8*
O=C(/C=C/c1ccc(Br)o1)Nc1nccs1	-149.2*
CCCCNC(=O)c1cc(-c2ccc3c(c2)OCO3)on1	-66.0*
Cc1ccccc1OCC(=O)OCC(=O)c1ccc(OCc2ccccc2)cc1	-111.6*
C=CCOc1c(Cl)cc(CNc2ccc(C)c(Cl)c2)cc1OC	84.6
CC(/C=N/NC(=O)c1nn(C)c(C)c1Br)=C\c1ccccc1	-121.8*
Cc1[nH]n(C(N)=S)c(=O)c1N=Nc1cccc(C(F)(F)F)c1	-164.6*
O=C(Nc1ccc(Br)cc1)c1ccc(CSC2=NCCS2)cc1	-132.1*
CNc1sc(C(=O)c2cccs2)c(N)c1-c1nc2ccccc2s1	-157.1*
COc1ccc(C(=O)NCCSC2CCCCC2)cc1	-159.4*
SMILES	aSyn UTR act
COc1cc(NC2c3ccccc3C(=O)N2c2ccc(C)cn2)cc(OC)c1OC (configuration not stated)	-76.9*
O=C(NNC(=S)Nc1ccc(Cl)c(Cl)c1)c1ccccn1	68.0
C/C(=N\NC(=O)c1ccncc1)c1cccc(NC(=O)c2ccc(C(C)(C)C)cc2)c1	-123.3*
O=C(CSc1ccc(Cl)cc1)Nc1cc(-c2nc3ncccc3o2)ccc1Cl	-73.7*
CCOC(=O)c1c(C)[nH]c(N=Nc2cccc(OC)c2)c1C	-208.2*
CCn1c2ccccc2c2cc(NC(=O)c3cccc(OC)c3)ccc21	-179.7*
Cc1ccc(-c2ccc(/C=C3\SC(N4CCOCC4)=NC3=O)o2)cc1	-72.3*
CCOC(=O)N1CCN(C(=O)CSCc2ccccc2)CC1	-82.8*
NC(=O)CCCn1c(C(=O)c2cc(Cl)c(N)c(Cl)c2)c2ccc([N+](=O)[O-])cc2[n+]1[O-]	71.4
O=C(Nc1ccc2c(c1)CCC2)c1cnc(Cl)c(Cl)c1	-189.8*
COc1ccc(-c2c(C#N)c(N)nc(Sc3ccc(Cl)cc3)c2C#N)cc1	57.5
C/C(=N/NC(=O)c1ccc(C)s1)c1ccncc1	-87.4*
CCOc1ccc(Nc2nc3ccccc3n2C)cc1	-163.4*
O=C(Nc1ncccc1O)c1ccc(Oc2ccccc2)cc1	-198.3*
O=C(NC(=S)Nc1ccccc1)c1cccs1	-147.2*
Cc1nc(NC(=O)CSc2nnnn2C)sc1C	-120.9*
Cc1c(Cl)cccc1N=Cc1ccc([N+](=O)[O-])s1	-89.0*
CCOc1ccc(N(CC(=O)NCc2ccccc2OC)S(C)(=O)=O)cc1	-90.4*
O=C(Nc1ccc(F)cc1)c1ccccc1	-83.3*
Cc1cccnc1NC(=S)Nc1ccc(Cl)c(Cl)c1	-141.7*
COc1cc2c(cc1OC)CN(c1ccc3ccccc3n1)CC2	-189.2*
CNC(=S)N/N=C/c1ccc(N(C)C)cc1	-88.7*
CCCNC(=O)c1cc(-c2ccc3c(c2)OCO3)on1	-105.1*
CCOc1ccc(-c2cc(C(=O)N3CCN(C)CC3)c3ccccc3n2)cc1	-135.9*
Cc1ccsc1/C=N/NC(=O)Nc1ccccc1	-162.1*
SMILES	aSyn UTR act
Cc1ccc(C(=O)N/C(=C\c2ccc(-c3ccc(Cl)cc3)o2)C(=O)NCCCN(C)C)cc1	56.8
CC(C)(C)c1ccc(OCC(=O)Nc2ccc(-c3nc4cccnc4o3)cc2)cc1	-134.8*
Cc1ccnc(Nc2nc(-c3ccccc3)cs2)c1	-155.4*
Clc1ccc(COn2nnc3ccccc32)c(Cl)c1	-151.4*
COC(=O)[C@@H](C)NC(=O)c1ccc2oc(CCc3ccccc3)nc2c1	-168.6*
O=C(CCC1CCCN(C(=O)c2ccc3c(c2)OCCO3)C1)NCc1ccccc1F (configuration not stated)	-66.0*
COc1ccc(C2CC(=O)N(C)c3ccccc3S2)cc1OC (configuration not stated)	-87.1*
O=C(/C=C\Nc1ccc2c(c1)OCO2)c1ccc2c(c1)OCO2	-175.4*
O=C(NCc1cccnc1)c1cc(-c2cccs2)on1	-91.7*
